Source: PubChem
Cav3 T inh – human Cav3.2 channel inhibition, primary screen; O95180; Cav3.2-expressing cells, Fluo-4 calcium fluorescence FDSS; stronger effect = lower value; B-score at 10 µM; 100,000 tested, 4% active;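 active means single-dose well whose peak fluorescence ratio is a statistical outlier from its plate by either plate-standardised score or position-corrected B-score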
CYP2C19 inhib – blocks human cytochrome P450 2C19. P33261. 96,000 tested, 21% active. CYP2C19 Supersomes, luciferin-H EGE luminescence, 30 min. inhibition, % at 5 µM;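 active means CYP2C19 inhibition above a set limit at 5 µM in the primary screen, cut at about 50% in these data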
CYP2C9 activ – increases human cytochrome P450 2C9 activity | P11712 | 96,000 tested, 1.4% active | recombinant CYP2C9, luciferin-H conversion, luminescence; stronger effect = higher value; factor 1 = untreated enzyme, 0 = blocked | activation factor at 5 µM;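 active means activation factor of 2 or more for CYP2C9 at a 5 µM dose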
CYP2C9 inhib – blocks human cytochrome P450 2C9; CYP2C9 Supersomes, luciferin-H conversion, luminescence; 96,000 tested, 20% active; inhibition, % at 5 µM; AID 777; P11712;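 active means blocking of liver enzyme CYP2C9 beyond about 50% at 5 µM, limit read from the data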
CYP2C19 activ – activators of human cytochrome P450 2C19; P33261; recombinant CYP2C19, luciferin-H EGE luminescence; stronger effect = higher value; 0 = fully inhibited enzyme, 1 = untreated enzyme; AID 1025; activation factor at 5 µM; 96,000 tested, under 10 active;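 active means activation factor of at least 2 at 5 µM in the primary screen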
A number is an active result; - = inactive; . = no result given. Compounds with a hit are over-represented: about 27% of the library has one in this group of screens.

SMILES	Cav3 T inh	CYP2C19 inhib	CYP2C9 activ	CYP2C9 inhib	CYP2C19 activ
CCOC(=O)c1c(NC(=O)CSc2nnnn2C)sc(CC)c1C	-	83	-	-	-
Cc1occc1C(=O)NCc1cccs1	-	.	.	.	.
Cc1cnc(NC(=O)c2cc3c(C)nn(-c4ccccc4)c3s2)s1	-	56	-	66	-
O=C(CN1CCN(Cc2ccc3c(c2)OCO3)CC1)N1CCc2[nH]c3ccc(F)cc3c2C1	-	84	-	76	-
COc1ccc(C2CC2/C(=N/OC(=O)c2cccs2)c2ccccc2)cc1 (stereo unspecified)	-5.99	71.0	-	93.7	-
Cc1nc2sc(C(c3cccs3)N3CCC(C(N)=O)CC3)c(O)n2n1 (stereo unspecified)	-	-	-	-	-
CCCCC(c1nnnn1CC1CCCO1)N1CCN(c2cccc(C)c2C)CC1 (stereo unspecified)	-5.8	-	-	-	-
CN=C1CC(C)(C)CC(=O)/C1=C(/O)CCC(=O)NC	-	.	.	.	.
Cc1ccc2[nH]c3c(c2c1)CN(C(=O)CN1CCN(c2ccccc2F)CC1)CC3	-	-	-	53	-
Cc1noc(C)c1CSCC(=O)N1CCN(c2ccc(F)cc2)CC1	-	63	-	-	-
CN(C)S(=O)(=O)c1cccc(N=c2scc(-c3ccc4c(c3)NC(=O)CO4)n2CC2CCCO2)c1 (stereo unspecified)	.	-	-	50	-
CCCCNC(=O)C(CC)Sc1nc2sc(C(=O)OC)c(C)c2c(=O)n1N (stereo unspecified)	-	.	.	.	.
COc1ccc(C2=Nn3c(nnc3-c3ccccc3)SC2)cc1OC	-	72.0	-	-	-
CCOc1cc(CNc2ccc(O)cc2)cc(Br)c1OCc1ccccc1F	-	-	-	-	-
Cc1nnc2n(Cc3ccccc3)c(=O)c3c4c(sc3n12)CN(Cc1ccccc1)CC4	.	-	-	-	-
COc1ccc(N=Cc2ccc(CNS(=O)(=O)c3ccc(Cl)cc3)o2)cc1	-	-	-	-	-
O=C(CCCn1c(=S)[nH]c2cc3c(cc2c1=O)OCO3)N1CCN(C2CCCCC2)CC1	.	-	-	50	-
O=C1[C@@H]2[C@H](C(=O)N1Cc1ccco1)[C@H]1C=C[C@@H]2C1	-	-	-	-	-
COc1ccccc1C(=O)NCCCN1CCCC1=O	-	-	-	-	-
COC(=O)/C(=C\c1c(OC)cc(OC)cc1OC)C(=O)c1ccc2c(c1)OCO2	-	.	.	.	.
Cc1nn(C(C)C(=O)NCc2ccccc2Cl)c(=O)c2c1sc1ccccc12 (stereo unspecified)	-	87.5	-	97.1	-
O=C(Nc1ccc(Cl)cc1)NC1CCCCC1	-	-	-	-	-
O=C(C1COc2ccccc2O1)N1CCOCC1 (stereo unspecified)	-	-	-	-	-
CN1CCCC(OC(=O)CCCC(=O)OC2CCCN(C)C2)C1 (stereo unspecified)	-	-	-	-	-
COC(=O)c1c(NC(=O)CSc2n[nH]c(N)n2)sc(C)c1C	.	-	-	-	-
SMILES	Cav3 T inh	CYP2C19 inhib	CYP2C9 activ	CYP2C9 inhib	CYP2C19 activ
CCOC(=O)c1ccc(NC(=O)CSc2nc3c(c(=O)n2C)SC(C)C3)cc1 (stereo unspecified)	-	-	-	51	-
O=c1[nH]c(CSc2nnc(NCCCN3CCOCC3)s2)nc2cc(Cl)ccc12	-	-	-	-	-
COc1ccccc1CNC(=O)c1cc2sccc2n1C	-	-	-	-	-
CC1CCCCN1S(=O)(=O)c1ccc2c(c1)CCN2C(=O)CCC(=O)O (stereo unspecified)	-	-	-	-	-
Cc1nnc(SCC(=O)c2c(N)n(C)c(=O)n(C)c2=O)n1Cc1ccccc1	-	-	-	-	-
Cc1cc2ccccc2c(=O)n1CC(=O)NCC(=O)N1CCN(c2ccccc2F)CC1	-3.8	-	2.1	-	-
CCC(=O)Nc1nc2ccccc2n1Cc1ccccc1	-	-	-	-	-
CC1CCc2nc3ccc(S(=O)(=O)N4CCC(C(=O)NC5CCCC5)CC4)cc3c(C(=O)O)c2C1 (stereo unspecified)	-	-	-	60	-
Cc1c(NC(=O)COC(=O)Cc2ccc(Cl)cc2)c(=O)n(-c2ccccc2)n1C	-	-	-	-	-
O=C1c2ccccc2C(=O)N1CCCCSc1nnc(-c2ccc(OC(F)F)cc2)o1	-	-	-	-	-
CCCOc1ccc2oc(=O)c3c(c2c1)CCCN3C(=O)CN(C)Cc1ccccc1	-	55	-	86	-
CCOC(=O)C1=CN(C)C=C(C(=O)OCC)C1c1ccsc1	-	-	-	-	-
Cc1ccc(Cl)cc1N1CCN(C(=O)CN(C2CCCCC2)S(C)(=O)=O)CC1	-4.86	.	.	.	.
Cc1cccc(C(=O)NNC(=O)c2ccc(Cl)cc2)c1O	-	50	2.9	-	-
COc1ccc(N2CCN(C(=O)C3CCCN(S(=O)(=O)c4cccc5cccnc45)C3)CC2)cc1 (stereo unspecified)	-	65.4	-	-	-
CCc1[nH]nc2c1C(Cc1ccccc1)C(C#N)=C(N)O2 (stereo unspecified)	-	53.2	-	-	-
Cc1ccc(CNC(=O)CCS(=O)(=O)c2cc(Br)cc3c2N(C(=O)C2CC2)CC3)o1	-	-	-	88.6	-
NC(=O)CC(NC(=O)c1ccc(Br)cc1)c1ccc(N2CCC(Br)CC2)c([N+](=O)[O-])c1 (stereo unspecified)	-	.	.	.	.
O=c1c([N+](=O)[O-])c(N2CCCCCC2)c2ccccc2n1-c1ccccc1	-	-	-	-	-
O=C(CN1CCC(C(O)(c2ccccc2)c2ccccc2)CC1)Nc1ccccc1	-2.36	-	-	78.2	-
Cc1ccc(Cn2nnc3c(=O)[nH]c(C4CCN(S(=O)(=O)c5cc(C)ccc5C)CC4)nc32)cc1	-	79	-	97	-
COc1cc(/C=C(/C#N)c2nc3ccccc3[nH]2)ccc1OCC(=O)Nc1ccccc1C(C)C	-	-	-	60	-
CCc1noc2c1/C(=N\O)CC(c1ccccc1)C2 (stereo unspecified)	-	75.8	-	72.5	-
O=C1c2ccccc2C(=O)N1CCc1ccccn1	-	84	-	-	-
CCOC(=O)c1c(C)oc2cc(Br)c(O)c(Br)c12	-	-	-	67	-
SMILES	Cav3 T inh	CYP2C19 inhib	CYP2C9 activ	CYP2C9 inhib	CYP2C19 activ
Nc1[nH]nc2nc(NCc3ccccc3)c3c(c12)CCN(Cc1ccccc1)C3	.	-	-	-	-
O=C1CC(=O)N(CCc2ccc(F)cc2)C(=O)N1	-	-	-	-	-
O=c1c2cc(N3CCOCC3)ccc2[nH]c(=S)n1Cc1ccco1	-	-	-	53.0	-
Cc1cc(NC(=O)CSc2nc(C3CC3)nc3sc(C)c(C)c23)no1	-	-	-	62.6	-
O=C(NCc1ccco1)c1cc(-c2ccncc2)nc2ccccc12	-5.8	80	-	57	-
COc1ccc(OC)c(NC(=O)COC(=O)c2ccc(-n3cnnn3)cc2)c1	-	63.3	-	-	-
O=C(NC1CCCCCC1)C1CC(=O)N(Cc2ccccc2)C1 (stereo unspecified)	-	-	-	-	-
CCOC(=O)C(Sc1ncnc2c1sc1nc(N3CCOCC3)c3c(c12)CCCC3)c1ccccc1 (stereo unspecified)	-	-	-	-	-
c1cncc(Nc2nc(-c3ccncc3)cs2)c1	-	51	-	52	-
COc1cc(NS(=O)(=O)c2ccc(NC(=O)COc3ccccc3Cl)cc2)nc(OC)n1	-	86	-	96	-
CCC(CC)n1[nH]c(=O)cc1N	-	.	.	.	.
COc1ccc(OCCCC(=O)NCC(C)C)cc1	-	-	-	-	-
CCCCCOc1ccc2oc(=O)c3c(c2c1)CCCN3C(=O)CN1CCCC(C(=O)OCC)C1 (stereo unspecified)	-	76	-	94	-
COc1ccc(-c2nn3c(-c4ccccn4)nnc3s2)cc1OC	-	.	.	.	.
